The target of test [1] is Nucleoli Translocation, AR (gene 367) (UniProt P10275). Description: UPITT_HCI_U2OS_AR_TIF2_Nucleoli_Agonist: University of Pittsburgh U2OS Androgen Receptor-Transcriptional Intermediary Factor 2 (AR-TIF2) Agonism High Content Imaging Assay for Nucleoli Translocation (AID 2283998; active = hit-call score of the fitted dose curve at least 0.9, where 1 is the maximum). Summed up: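 Readout is red (AR-RFP) fluorescence localized to nucleoli, measured by high-content imaging and analysed for increase relative to DMSO. Compound series spanned 0.195 to 50 uM final in 0.5% DMSO.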

The target in test [2] is Ratio of Nucleoli Translocation and Cytoplasm, AR (gene 367) (UniProt P10275). The test can be described thus: UPITT_HCI_U2OS_AR_TIF2_Nucleoli_Cytoplasm_Ratio_Antagonist: University of Pittsburgh U2OS Androgen Receptor-Transcriptional Intermediary Factor 2 (AR-TIF2) Antagonism High Content Imaging Assay for Ratio of Nucleoli Translocation and Cytoplasm (AID 2283999; active = hit-call score of the fitted dose curve at least 0.9, where 1 is the maximum;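 note: antagonists lower the DHT-driven ratio of nucleolar to cytoplasmic red signal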). Summed up: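 U2OS cells co-expressing RFP-tagged human AR and GFP-tagged TIF2, antagonist mode with DHT as baseline. Nucleolar-to-cytoplasmic red fluorescence ratio imaged by high-content microscopy; final compound 20 uM (0.2% DMSO) primary, 0.195–50 uM (0.5% DMSO) concentration-response.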

Test [3] shares this target. The test can be described thus: UPITT_HCI_U2OS_AR_TIF2_Nucleoli_Cytoplasm_Ratio_Agonist: University of Pittsburgh U2OS Androgen Receptor-Transcriptional Intermediary Factor 2 (AR-TIF2) Agonism High Content Imaging Assay for Ratio of Nucleoli Translocation and Cytoplasm (AID 2284000; active = hit-call score of the fitted dose curve at least 0.9, where 1 is the maximum;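 note: hits raise the red nucleolar to cytoplasm ratio above vehicle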). In outline: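 Read-out first: nucleolar-to-cytoplasm ratio of red (AR-RFP) signal, quantified by high-content imaging in U2OS cells co-expressing TIF2-GFP. Activity is scored as signal increase over DMSO. Single-point screening used 20 uM final (0.2% DMSO).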

A short description of test [4]: CCTE_Simmons_MITO_basal_resp_rate: CCTE's HepG2 Seahorse XF Respirometric Screening Assay at Basal Respiratory State, Simmons Lab (AID 2284001). Conditions: actives raise or lower the signal. Summed up:
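HepG2 respirometry; 7-pt titration 125 nM–100 uM final; kinetic OCR at 6 min intervals for 72 min; n=3 biological, technical singles; DMSO baseline, gain or loss fit; fenpyroximate (decrease) and 2,4-DNP (increase) controls.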

Test [5] is described as follows: CCTE_Simmons_MITO_max_resp_rate: CCTE's HepG2 Seahorse XF Respirometric Screening Assay at Maximal Respiratory State [uncoupled], Simmons Lab (AID 2284002). Conditions: actives raise or lower the signal. In outline: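 Read-out is oxygen consumption rate at maximal respiration, taken after FCCP uncoupling of compound-treated HepG2 cells. Seven final concentrations from 125 nM to 100 uM were tested, each in three biological replicates.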

Test [6] is described as follows: CCTE_Simmons_MITO_inhib_resp_rate: CCTE's HepG2 Seahorse XF Respirometric Screening Assay at Inhibited Respiratory State [full ETC block], Simmons Lab (AID 2284006). The settings on record: actives raise or lower the signal. Summed up:
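HepG2 oxygen consumption was measured by Seahorse XF after compound, FCCP, then rotenone/antimycin A injections. Seven concentrations from 125 nM to 100 uM (final) were tested, with 6-min kinetic reads over 72 minutes. Inhibited-state OCR was fitted bidirectionally against DMSO.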

Test [7] in a line: CCTE_Shafer_MEA_acute_spike_number: CCTE's Neural Acute Assay for Total Number of Spikes, Shafer Lab (AID 2284008).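 For AC50: curve fitted for decrease in spike count so AC50 reflects inhibitors.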 Summed up: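 Read-out is the total spike count over 40 min, expressed as percent change from each well's own pre-treatment baseline and fitted in the loss direction against DMSO. Rat cortical neurons were exposed at 0.03-40 uM on DIV 13 or 15.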
Test [8] in a line: CCTE_Shafer_MEA_acute_firing_rate_mean: CCTE's Neural Acute Assay for Mean Firing Rate, Shafer Lab (AID 2284009).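 Note: analyzed for loss of signal so actives lower firing rate relative to DMSO.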 Summed up: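 Percent change in well-mean firing rate was derived from extracellular spikes detected at 8x rms noise (300-5000 Hz band-pass) before and after a 40-min compound exposure. Cultures were primary rat cortical neurons, tested at 0.03-40 uM.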
Test [9] is described as follows: CCTE_Harrill_HTTr_Viability_MCF7: CCTE's 6-hour Cell Viability Assessment for the High-Throughput Transcriptomics (HTTr) Platform, in MCF-7 cells cultured in DMEM + 10% fetal bovine serum, Harrill Lab (AID 2284010). In outline: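 MCF-7 cells in DMEM + 10% FBS, 384-well, exposed 6 h to an eight-point dilution series. Membrane integrity scored by high-content imaging of propidium iodide exclusion; bidirectional fit versus DMSO.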

The nature of test [10]: CCTE_Harrill_HTTr_Viability_PRF_DMEM_12hr: (Pilot) CCTE's 12-hour Cell Viability Assessment for the High-Throughput Transcriptomics (HTTr) Platform, in MCF-7 cells cultured in phenol red-free DMEM + 10% charcoal-stripped fetal bovine serum, Harrill Lab (AID 2283977). In outline:
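MCF-7 cells in phenol red-free DMEM with 10% charcoal-stripped FBS exposed 12 hours to an eight-point dilution series. Viability assessed by high-content imaging of propidium iodide exclusion; bidirectional fit versus DMSO.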

A short description of test [11]: CCTE_Harrill_HTTr_Viability_PRF_DMEM_24hr: (Pilot) CCTE's 24-hour Cell Viability Assessment for the High-Throughput Transcriptomics (HTTr) Platform, in MCF-7 cells cultured in phenol red-free DMEM + 10% charcoal-stripped fetal bovine serum, Harrill Lab (AID 2283980). In outline: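 MCF-7 cells in phenol red-free DMEM with 10% charcoal-stripped FBS, eight-point dilution series, 24 h exposure. Membrane integrity by propidium iodide exclusion with high content imaging; bidirectional fit vs DMSO.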

The nature of test [12]: CCTE_Harrill_HTTr_Apoptosis_DMEM_6hr: (Pilot) CCTE's 6-hour Apoptosis Assessment for the High-Throughput Transcriptomics (HTTr) Platform, in MCF-7 cells cultured in DMEM + 10% fetal bovine serum, Harrill Lab (AID 2283981). In outline: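 Caspase-3/7 activation read by high content imaging with CellEvent Caspase 3/7 Green in MCF-7 cells (DMEM + 10% FBS), 6 h after dosing; eight-point dilution series. Bidirectional fitting relative to DMSO baseline.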

A short description of test [13]: CCTE_Harrill_HTTr_Apoptosis_DMEM_12hr: (Pilot) CCTE's 12-hour Apoptosis Assessment for the High-Throughput Transcriptomics (HTTr) Platform, in MCF-7 cells cultured in DMEM + 10% fetal bovine serum, Harrill Lab (AID 2283982). Summed up:
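MCF-7 cells in DMEM + 10% FBS, exposed 12 h to an eight-point dilution series; caspase-3/7 activation imaged with CellEvent Green. Bidirectional fit versus DMSO.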

Test [14] is described as follows: CCTE_Harrill_HTTr_Apoptosis_DMEM_24hr: (Pilot) CCTE's 24-hour Apoptosis Assessment for the High-Throughput Transcriptomics (HTTr) Platform, in MCF-7 cells cultured in DMEM + 10% fetal bovine serum, Harrill Lab (AID 2283983). In outline:
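MCF-7 cells in DMEM + 10% FBS, eight-point dilution series, 24 h exposure. Caspase-3/7 activation imaged by high-content imaging with CellEvent Caspase 3/7 Green. Bidirectional curve fitting against DMSO baseline.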

A short description of test [15]: CCTE_Harrill_HTTr_Apoptosis_PRF_DMEM_6hr: (Pilot) CCTE's 6-hour Apoptosis Assessment for the High-Throughput Transcriptomics (HTTr) Platform, in MCF-7 cells cultured phenol red-free DMEM + 10% charcoal-stripped fetal bovine serum, Harrill Lab (AID 2283984). In outline:
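MCF-7 cells in phenol red-free DMEM + 10% charcoal-stripped FBS, eight-point dilution series, 6 h exposure. Caspase-3/7 activation imaged by high-content imaging with CellEvent Caspase 3/7 Green; bidirectional fit versus DMSO baseline.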

Test [16] can be described thus: CCTE_Harrill_HTTr_Apoptosis_PRF_DMEM_12hr: (Pilot) CCTE's 12-hour Apoptosis Assessment for the High-Throughput Transcriptomics (HTTr) Platform, in MCF-7 cells cultured in phenol red-free DMEM + 10% charcoal-stripped fetal bovine serum, Harrill Lab (AID 2283985). Summed up: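 MCF-7 cells in phenol red-free DMEM with 10% charcoal-stripped FBS, eight-point dilution series, 12 h exposure. Caspase-3/7 activation imaged by high content imaging with CellEvent Green reagent; bidirectional fit vs DMSO.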

Test [17] can be described thus: CCTE_Harrill_HTTr_Apoptosis_PRF_DMEM_24hr: (Pilot) CCTE's 24-hour Apoptosis Assessment for the High-Throughput Transcriptomics (HTTr) Platform, in MCF-7 cells cultured in phenol red-free DMEM + 10% charcoal-stripped fetal bovine serum, Harrill Lab (AID 2283986). In outline: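 MCF-7 cells in phenol red-free DMEM with 10% charcoal-stripped FBS, exposed 24 h across an eight-point dilution series. Caspase-3/7 activation imaged with CellEvent Green by high content imaging; bidirectional fitting against DMSO.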

Test [18] deals with DIO1 (gene 1733). The test can be described thus: CCTE_GLTED_hDIO1: CCTE's human Deiodinase 1 (DIO1) Inhibition Assay, Great Lakes Toxicology and Ecology Division (GLTED) Lab (AID 2283987; active = hit-call score of the fitted dose curve at least 0.9, where 1 is the maximum;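 note: isolated human DIO1 enzyme in a cell-free setup rather than cells; enzyme activity read as free iodide liberated from substrate via Sandell-Kolthoff colorimetry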). Summed up: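 Inhibition of human deiodinase 1 is scored as reduced iodide liberation after a 3 h enzyme–chemical incubation, detected colorimetrically by the Sandell-Kolthoff reaction against DMSO controls.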

A short description of test [19]: CCTE_Simmons_MITO_viability: CellTiter-Glo Viability Assessment for CCTE's HepG2 Seahorse XF Respirometric Screening Assay [post-hoc], Simmons Lab (AID 2284007; active = hit-call score of the fitted dose curve at least 0.9, where 1 is the maximum). In outline: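 HepG2 cells exposed 90 min to 7 concentrations from 125 nM to 100 uM final, then ATP measured by luciferase luminescence. Three biological replicates per concentration; DMSO vehicle; dichlone control at 10 nM–100 uM.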
(In ATP-based viability assays light output follows the ATP content of the culture.)

Results filed as inconclusive are left out. Active and inactive are the calls of the source. Rule for the calls, unless noted: active = hit-call score of the fitted dose curve at least 0.9, where 1 is the maximum; inactive = score below 0.9.

Chain of Ratio of Nucleoli Translocation and Cytoplasm, AR (gene 367) (P10275 whole entry, looked up): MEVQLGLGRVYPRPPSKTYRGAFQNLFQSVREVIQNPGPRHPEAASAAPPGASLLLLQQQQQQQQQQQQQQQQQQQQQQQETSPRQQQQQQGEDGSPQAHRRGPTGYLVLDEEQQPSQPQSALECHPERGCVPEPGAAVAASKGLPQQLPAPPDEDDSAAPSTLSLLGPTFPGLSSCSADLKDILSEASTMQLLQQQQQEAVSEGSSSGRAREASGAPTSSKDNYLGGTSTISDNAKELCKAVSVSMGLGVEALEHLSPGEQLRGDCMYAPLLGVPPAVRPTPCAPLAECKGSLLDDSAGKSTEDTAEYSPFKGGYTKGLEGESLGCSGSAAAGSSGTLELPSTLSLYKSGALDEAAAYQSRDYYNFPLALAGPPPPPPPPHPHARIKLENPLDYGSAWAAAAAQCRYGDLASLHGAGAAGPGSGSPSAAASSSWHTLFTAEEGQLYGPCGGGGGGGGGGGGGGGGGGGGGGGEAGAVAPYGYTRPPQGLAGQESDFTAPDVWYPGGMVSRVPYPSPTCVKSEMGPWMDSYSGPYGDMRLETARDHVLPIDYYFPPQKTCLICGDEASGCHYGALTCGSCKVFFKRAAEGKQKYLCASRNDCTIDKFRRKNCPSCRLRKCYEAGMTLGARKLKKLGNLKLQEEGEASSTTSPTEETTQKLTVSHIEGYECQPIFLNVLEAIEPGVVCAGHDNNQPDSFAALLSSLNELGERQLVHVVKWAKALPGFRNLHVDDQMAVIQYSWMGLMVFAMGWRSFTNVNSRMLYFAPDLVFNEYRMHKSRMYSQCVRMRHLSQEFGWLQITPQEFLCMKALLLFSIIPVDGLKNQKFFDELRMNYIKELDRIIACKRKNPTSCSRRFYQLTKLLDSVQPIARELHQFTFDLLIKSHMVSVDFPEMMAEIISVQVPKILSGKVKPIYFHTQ
Chain of Nucleoli Translocation, AR (gene 367) (P10275 whole entry, looked up): as above

For the molecule `Nc1c(Cl)c(F)nc(OCC(=O)O)c1Cl`, the call in test [1], in [2], in test [3], in test [4], in [5] and in test [6] was inactive. Besides, the result in [7], in [8] and in test [9] was inactive.

On to `C=CCOC(=O)C(C)(C)OC(=O)c1cc(-n2c(=O)cc(C(F)(F)F)n(C)c2=O)ccc1Cl`, for which the outcome in test [10], in test [11], in test [12], in test [13], in [14] and in test [15] was inactive. The outcome in [16], in [17] and in test [9] was inactive.

As usually defined, the AC50 is the concentration at which the activity in the assay is half-maximal. With `Cc1ccc(N=CN(C)C=Nc2ccc(C)cc2C)c(C)c1`, the call in [4], in [5], in test [6] and in test [9] was inactive. The values for the AC50 in test [7] and in [8] were 0.126 µM (active) and 0.125 µM (active), respectively.

Regarding `CCCCOCN(C(=O)CCl)c1c(CC)cccc1CC`, the half-maximal activity concentration (AC50) in [18] was 37.9 µM (active); in test [2], 11 µM (active). The molecule was classed as inactive in [1], in test [3] and in [9].

Regarding `Cc1c(COC(=O)[C@@H]2[C@H](/C=C(\Cl)C(F)(F)F)C2(C)C)cccc1-c1ccccc1`, the outcome in test [10], in test [11], in test [12], in test [13], in test [14] and in test [15] was inactive. Also, the result in [16], in [17], in [4], in test [5], in [6] and in test [19] was inactive. Besides, the molecule was classed as inactive in test [7], in [8] and in test [9].

For `CC1(C)CCC(=Cc2ccc(Cl)cc2)C1(O)Cn1cncn1` (stereo not drawn), the AC50 in [1] was 9.87 µM (active); in test [3], 15.9 µM (active). Further, the outcome in test [2], in test [7], in test [8] and in test [9] was inactive.

On to `CC(C)N1C(=O)c2ccccc2NS1(=O)=O`, for which the call in test [7], in [8] and in test [9] was inactive.

Source of the values: PubChem BioAssay (EPA / NIEHS).
